About 83,000 compounds went through this panel and 20% of them were active in at least one assay; those are over-represented in the sample as a whole.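 In brief: 96-well plates, 48 h treatment, single concentration, percent growth endpoint.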 Calls of active or inactive are those of the source. Rule for the calls: active = growth percent below 10; inactive = the rest.
Tested on: HL-60(TB) leukemia
Assay: NCI-60 one-dose screen, 48 h (100 = growth as untreated, 0 = no growth, -100 = all killed)
Conditions: 10 µM unless noted

Compound	growth
CC1(C)[C@@H](O)CC[C@]2(C)[C@H]3CC[C@@H]4[C@H]5[C@H](C(=O)/C=C\c6ccc([N+](=O)[O-])cc6)CC[C@]5(O)CC[C@@]4(C)[C@]3(C)CC[C@@H]12	27.9% (inactive)
CNC(=O)c1cc(N2CCc3cc(NC(=O)Nc4ccc(Cl)c(Cl)c4)ccc32)ccn1	124% (inactive)
N#C/C(=N\Nc1ccc(F)cc1)C(=O)Nc1cc(-c2ccccc2)nn1-c1ccccc1	3.54% (active)
NS(=O)(=O)c1ccc(-n2cc(CN3CCNCC3)nn2)cc1	107% (inactive)
O=C(NNc1nc2cc(F)ccc2n2cncc12)c1cnccn1	10.8% (inactive)
COc1ccc(C2c3sc4c(C)cccc4c3Oc3nc(CC(=O)Nc4ccccc4)[nH]c(=O)c32)cc1 (stereo not drawn)	146% (inactive)
NC(=O)c1c(NC(=O)c2ccc(F)cc2F)sc2c1CCC(=O)C2	34.1% (inactive)
CCN(CC)c1ccc2c(c1)Oc1nc(N)c(C#N)c(N)c1C2Sc1ccc(F)cc1 (stereo not drawn)	-18.4% (active)
COC(=O)[C@@]1(C)CC[C@]2(C)CC[C@]3(C)C(=CC(=O)[C@@H]4[C@@]5(C)Cc6c(n(CC#CCN7CCN(C)CC7)c7ccccc67)C(C)(C)[C@@H]5CC[C@]43C)[C@@H]2C1	3.4% (active)
COc1cc2cc(Oc3ccc(NC(=O)Nc4ccc(F)c(C(F)(F)F)c4)cc3)c(C)nc2cc1OCCN(C)C	94.3% (inactive)
CC[C@]12C=CCN3CC[C@@]4(c5ccc(OC)cc5N(C)[C@H]4[C@@](O)(C(=O)OC)[C@@H]1OC(=O)CCN1CCc4ccccc4C1)[C@@H]32	80.4% (inactive)
CC(O)c1cc2ccccc2c(=O)o1 (stereo not drawn)	102% (inactive)
Nc1cc(-c2c[nH]c3ccc(F)cc23)nc2cc(-c3c[nH]c4ccc(F)cc34)nn12	-37.6% (active)
CC/C(=C(/c1ccc(Cl)cc1)c1ccc(OCCN)cc1)c1ccccc1	43.4% (inactive)
Cn1cc(-c2cc(N)n3nc(-c4cn(C)c5ccc(F)cc45)cc3n2)c2cc(F)ccc21	-32.4% (active)
Cc1ccc(C2CC(c3ccc(Nc4nc(NCCO)nc(Nc5ccc(Cl)cc5)n4)cc3)=Nc3c(N)nc(N)nc3N2)cc1 (stereo not drawn)	10.2% (inactive)
CCn1c(SCC(=O)Nc2cccc(C(=O)/C=C/c3ccccc3Cl)c2)nc2ccccc2c1=O	107% (inactive)

Compound	growth
N/C(=N\c1nc2c(Cl)cccc2s1)C(Cl)(Cl)Cl	25.5% (inactive)
CCCn1cnc2c(c1=N)C(c1ccc(F)cc1)c1sc3c(CC)cccc3c1O2 (stereo not drawn)	-36.4% (active)
O=C(c1ccc(O)cc1)[C@@H]1[C@@H]2CCCN2[C@@]2(C(=O)N(C(=O)c3ccc(F)cc3)c3ccccc32)[C@H]1c1ccc(F)cc1	78.6% (inactive)
CN1CCN(c2ccc3c(C(N)=O)c(NC(=O)c4ccc(C(C)(C)C)cc4)sc3c2)CC1	28.5% (inactive)
O=C(NNc1nc2cc(F)ccc2n2c(CN3CC4CNCC4C3)ccc12)c1cnccn1 (stereo not drawn)	0.485% (active)
CCOC(=O)c1c(NCC(=O)Nc2cccc([N+](=O)[O-])c2)sc2c1CCCC2	1.42% (active)
CCOC(=O)c1cccc(NC2=C(Cl)C(=O)c3nc(C)ccc3C2=O)c1	42% (inactive)
Cc1csc(/N=C(N)/N=C(\N)c2cccs2)n1	111% (inactive)
O=S(=O)(Nc1cccc2ccccc12)c1ccc(-c2cnc(C3CC3)o2)cc1	-16.2% (active)
Nc1ncc(-c2ccc3ncnc(N4CCc5cc(F)c(Cl)cc54)c3c2)cn1	7.66% (active)
CCC(C)[C@H]1OC(=O)[C@H](C(C)C)N(C)C(=O)[C@@H](C(C)C)OC(=O)[C@H](C(C)C)N(C)C(=O)[C@@H](C(C)CC)OC(=O)[C@H](C(C)C)N(C)C1=O (stereo partly drawn)	-47.7% (active)
C[C@@H]1OCC2(CCN(c3cnc(C(=O)Nc4cc(F)cc5cccnc45)cn3)CC2)[C@@H]1N	20.4% (inactive)
CC(C)NC(=O)c1cc(-c2ccc(NC(=O)Nc3ccc(F)cc3)cc2)nc2cccnc12	105% (inactive)
CCOC(=O)C(=O)/C(=C\c1ccc(Cl)cc1)C(=O)N1C(=S)NC(=O)C1CC(C)C (stereo not drawn)	111% (inactive)
CC(C)(C)OC(=O)N1C(=O)c2c(c3c4ccccc4[nH]c3c3ccc4ccccc4c23)C1=O	39.6% (inactive)
CC1=C(C)C(=O)C(Nc2ccc3c(c2)OCCO3)=C(Br)C1=O	-44.2% (active)

Source: PubChem BioAssay (NCI)
